# How the values were obtained:
# Experiment in all cases: universal protein binding microarray (PBM); transcription factors of Arabidopsis thaliana; high values mean tight binding
# Conditions in all cases: protein: recombinant; tags: GST; chain copies: 2; dsDNA, one strand shown
# GST-ANAC092(1-176) = target: T1, GST-ANAC092(1-176) (Arabidopsis thaliana, UniProt Q9FKA0 1-176)
# T1 sequence: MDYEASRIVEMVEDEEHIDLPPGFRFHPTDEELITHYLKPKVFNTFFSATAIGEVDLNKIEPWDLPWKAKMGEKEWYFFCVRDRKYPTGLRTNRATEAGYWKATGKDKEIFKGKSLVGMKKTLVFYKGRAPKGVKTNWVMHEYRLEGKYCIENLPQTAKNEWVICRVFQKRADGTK
# Summary of the method: (§1)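 GST-tagged NAC-domain, full-length or DNA-binding-domain proteins were induced in cells, with zinc acetate added for zinc-finger proteins. They were purified on glutathione–Sepharose 4B and quantified by A280 or anti-GST western blot. Each was applied at 200 to 500 nM final, in duplicate, to custom all-10-mer Agilent 4 × 180K arrays made double-stranded by primer extension, with gapped and ungapped 8-mers scored. Binding is the normalised enrichment score (E-score).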
# GST-ANAC019 NAC domain = target: T2, GST-ANAC019 NAC domain (Arabidopsis thaliana, UniProt Q9C932 14-162)
# T2 sequence: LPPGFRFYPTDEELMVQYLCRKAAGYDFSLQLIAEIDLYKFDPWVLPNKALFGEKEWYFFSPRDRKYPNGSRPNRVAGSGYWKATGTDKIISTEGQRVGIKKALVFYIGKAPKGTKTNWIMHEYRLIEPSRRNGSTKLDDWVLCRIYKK
# Summary of the method: as §1
# GST-ANAC055(1-171) = target: T3, GST-ANAC055(1-171) (Arabidopsis thaliana, UniProt Q9LDY8 1-171)
# T3 sequence: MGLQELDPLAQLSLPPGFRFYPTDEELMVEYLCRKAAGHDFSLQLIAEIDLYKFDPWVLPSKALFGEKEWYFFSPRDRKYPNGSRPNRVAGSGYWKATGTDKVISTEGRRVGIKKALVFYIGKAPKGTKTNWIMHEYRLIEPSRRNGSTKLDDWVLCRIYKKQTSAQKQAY
# Summary of the method: as §1
# GST-ATAF1 NAC domain = target: T4, GST-ATAF1 NAC domain (Arabidopsis thaliana, UniProt Q39013 7-158)
# T4 sequence: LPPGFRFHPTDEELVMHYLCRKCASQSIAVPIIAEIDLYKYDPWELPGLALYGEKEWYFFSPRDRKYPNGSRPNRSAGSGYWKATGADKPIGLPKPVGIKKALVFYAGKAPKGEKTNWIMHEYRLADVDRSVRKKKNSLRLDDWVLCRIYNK
# Summary of the method: as §1
# [1] = target: T5, GST-ANAC092(1-285) full length (Arabidopsis thaliana, UniProt Q9FKA0 1-285)
# T5 sequence: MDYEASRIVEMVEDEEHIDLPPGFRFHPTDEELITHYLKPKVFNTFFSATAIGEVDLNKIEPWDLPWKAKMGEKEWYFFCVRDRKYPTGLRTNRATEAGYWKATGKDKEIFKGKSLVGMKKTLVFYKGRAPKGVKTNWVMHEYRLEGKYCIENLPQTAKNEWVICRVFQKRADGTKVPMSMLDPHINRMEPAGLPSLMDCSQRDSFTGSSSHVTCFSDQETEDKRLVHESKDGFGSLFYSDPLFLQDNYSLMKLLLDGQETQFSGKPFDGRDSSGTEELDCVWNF
# Summary of the method: as §1
# GST-NAP(1-166) = target: T6, GST-NAP(1-166) (Arabidopsis thaliana, UniProt O49255 1-166)
# T6 sequence: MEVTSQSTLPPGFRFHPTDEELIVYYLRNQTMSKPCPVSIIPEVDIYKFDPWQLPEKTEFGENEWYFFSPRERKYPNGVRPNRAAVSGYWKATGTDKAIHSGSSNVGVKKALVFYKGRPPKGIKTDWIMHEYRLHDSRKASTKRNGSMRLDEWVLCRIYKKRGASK
# Summary of the method: as §1
# GST-NST2(1-184) = target: T7, GST-NST2(1-184) (Arabidopsis thaliana, UniProt Q9M274 1-184)
# T7 sequence: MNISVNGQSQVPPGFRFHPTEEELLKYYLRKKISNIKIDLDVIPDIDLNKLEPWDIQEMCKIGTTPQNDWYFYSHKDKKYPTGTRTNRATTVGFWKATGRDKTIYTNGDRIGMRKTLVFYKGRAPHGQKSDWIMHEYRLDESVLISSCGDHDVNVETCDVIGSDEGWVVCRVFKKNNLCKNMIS
# Summary of the method: as §1
# GST-SND1(1-203) = target: T8, GST-SND1(1-203) (Arabidopsis thaliana, UniProt Q9LPI7 1-203)
# T8 sequence: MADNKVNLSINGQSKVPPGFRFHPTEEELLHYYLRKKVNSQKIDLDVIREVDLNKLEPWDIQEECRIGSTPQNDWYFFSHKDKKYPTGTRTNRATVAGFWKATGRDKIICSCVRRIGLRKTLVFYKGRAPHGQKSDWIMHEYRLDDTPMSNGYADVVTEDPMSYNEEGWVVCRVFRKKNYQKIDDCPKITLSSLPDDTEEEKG
# Summary of the method: as §1
# GST-VND3 NAC domain = target: T9, GST-VND3 NAC domain (Arabidopsis thaliana, UniProt Q9FH59 12-162)
# T9 sequence: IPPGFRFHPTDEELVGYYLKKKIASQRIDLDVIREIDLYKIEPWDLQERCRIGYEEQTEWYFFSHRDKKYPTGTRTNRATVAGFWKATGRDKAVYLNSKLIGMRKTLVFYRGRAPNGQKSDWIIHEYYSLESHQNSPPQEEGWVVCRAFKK
# Summary of the method: as §1
# GST-VND7 NAC domain = target: T10, GST-VND7 NAC domain (Arabidopsis thaliana, UniProt Q9C8W9 9-158)
# T10 sequence: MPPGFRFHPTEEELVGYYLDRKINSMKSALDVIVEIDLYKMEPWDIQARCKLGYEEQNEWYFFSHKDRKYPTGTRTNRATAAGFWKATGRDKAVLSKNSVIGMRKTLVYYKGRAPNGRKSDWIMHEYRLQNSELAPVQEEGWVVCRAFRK
# Summary of the method: as §1
# GST-NTL8 NAC domain = target: T11, GST-NTL8 NAC domain (Arabidopsis thaliana, UniProt Q9XIN7 14-156)
# T11 sequence: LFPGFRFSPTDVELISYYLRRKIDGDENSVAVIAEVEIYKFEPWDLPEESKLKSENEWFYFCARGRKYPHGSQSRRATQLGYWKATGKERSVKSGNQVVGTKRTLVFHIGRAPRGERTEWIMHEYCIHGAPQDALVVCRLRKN
# Summary of the method: as §1
Sequence,binding signal (GST-ANAC092(1-176)),binding signal (GST-ANAC019 NAC domain),binding signal (GST-ANAC055(1-171)),binding signal (GST-ATAF1 NAC domain),binding signal [1],binding signal (GST-NAP(1-166)),binding signal (GST-NST2(1-184)),binding signal (GST-SND1(1-203)),binding signal (GST-VND3 NAC domain),binding signal (GST-VND7 NAC domain),binding signal (GST-NTL8 NAC domain)
AGTTACGC,0.273 E-score,0.134 E-score,0.0766 E-score,0.124 E-score,0.275 E-score,0.115 E-score,0.245 E-score,0.412 E-score,0.103 E-score,0.0942 E-score,
ATACGGAA,0.33 E-score,0.436 E-score,0.394 E-score,0.332 E-score,0.399 E-score,0.372 E-score,0.223 E-score,0.219 E-score,0.371 E-score,0.38 E-score,0.0989 E-score
GTAACGTA,0.451 E-score,0.367 E-score,0.189 E-score,0.322 E-score,0.467 E-score,0.315 E-score,0.321 E-score,0.489 E-score,0.338 E-score,0.402 E-score,0.13 E-score
TGCGTAAA,0.396 E-score,0.205 E-score,0.131 E-score,0.216 E-score,0.386 E-score,0.162 E-score,0.291 E-score,0.447 E-score,0.26 E-score,0.244 E-score,0.0652 E-score
CTCACGCA,0.416 E-score,0.359 E-score,0.211 E-score,0.0962 E-score,0.41 E-score,0.171 E-score,0.22 E-score,0.286 E-score,0.194 E-score,0.193 E-score,0.0698 E-score
CACGACAC,0.321 E-score,0.41 E-score,0.372 E-score,0.338 E-score,0.355 E-score,0.343 E-score,0.134 E-score,0.0543 E-score,0.299 E-score,0.348 E-score,0.0614 E-score
AACACGGA,0.298 E-score,0.413 E-score,0.397 E-score,0.299 E-score,0.274 E-score,0.268 E-score,0.173 E-score,0.0986 E-score,0.319 E-score,0.362 E-score,
TGCGTACA,0.372 E-score,0.307 E-score,0.288 E-score,0.272 E-score,0.437 E-score,0.289 E-score,0.279 E-score,0.393 E-score,0.305 E-score,0.281 E-score,0.0577 E-score
AGCGTGTA,0.418 E-score,0.0634 E-score,0.112 E-score,0.136 E-score,0.436 E-score,0.198 E-score,0.22 E-score,0.274 E-score,0.129 E-score,0.163 E-score,
AACGTACG,0.297 E-score,0.122 E-score,0.207 E-score,0.326 E-score,0.403 E-score,0.212 E-score,0.184 E-score,0.326 E-score,0.308 E-score,0.209 E-score,
ATGCCGTA,0.373 E-score,0.395 E-score,0.355 E-score,0.385 E-score,0.41 E-score,0.36 E-score,0.117 E-score,0.307 E-score,0.412 E-score,0.432 E-score,0.0526 E-score
CCACACGC,0.4 E-score,0.242 E-score,0.15 E-score,0.155 E-score,0.436 E-score,0.169 E-score,0.144 E-score,0.213 E-score,0.163 E-score,0.181 E-score,0.0869 E-score
ACGGAACT,0.292 E-score,0.468 E-score,0.438 E-score,0.392 E-score,0.277 E-score,0.452 E-score,0.159 E-score,0.178 E-score,0.417 E-score,0.445 E-score,0.109 E-score
ACGGAACC,0.361 E-score,0.454 E-score,0.446 E-score,0.38 E-score,0.4 E-score,0.461 E-score,0.12 E-score,0.235 E-score,0.382 E-score,0.435 E-score,0.172 E-score
ACGCAATG,0.452 E-score,0.32 E-score,0.21 E-score,0.162 E-score,0.456 E-score,0.35 E-score,0.359 E-score,0.437 E-score,0.314 E-score,0.311 E-score,0.0941 E-score
ACGTCTCT,0.0939 E-score,0.451 E-score,0.412 E-score,0.452 E-score,0.243 E-score,0.381 E-score,0.175 E-score,0.0793 E-score,0.418 E-score,0.442 E-score,
AGACGTAA,0.425 E-score,0.453 E-score,0.389 E-score,0.437 E-score,0.424 E-score,0.456 E-score,0.282 E-score,0.408 E-score,0.42 E-score,0.42 E-score,0.139 E-score
AAACACGC,0.415 E-score,0.261 E-score,0.262 E-score,0.233 E-score,0.442 E-score,0.225 E-score,0.198 E-score,0.259 E-score,0.201 E-score,0.21 E-score,
CACGGAAC,0.397 E-score,0.48 E-score,0.466 E-score,0.397 E-score,0.425 E-score,0.414 E-score,0.175 E-score,0.0702 E-score,0.446 E-score,0.478 E-score,0.127 E-score
TACGGCAA,0.409 E-score,0.409 E-score,0.363 E-score,0.381 E-score,0.422 E-score,0.362 E-score,0.212 E-score,0.381 E-score,0.417 E-score,0.419 E-score,0.192 E-score
GTGCCGTA,0.427 E-score,0.467 E-score,0.432 E-score,0.413 E-score,0.449 E-score,0.412 E-score,0.263 E-score,0.377 E-score,0.443 E-score,0.453 E-score,0.102 E-score
GACACGCA,0.43 E-score,0.358 E-score,0.275 E-score,0.304 E-score,0.455 E-score,0.283 E-score,0.0949 E-score,0.242 E-score,0.208 E-score,0.318 E-score,0.0711 E-score
ACACGGCA,0.481 E-score,0.485 E-score,0.479 E-score,0.446 E-score,0.481 E-score,0.457 E-score,0.245 E-score,0.148 E-score,0.463 E-score,0.481 E-score,0.0652 E-score
ACGCAAAC,0.459 E-score,0.391 E-score,0.265 E-score,0.258 E-score,0.471 E-score,0.368 E-score,0.357 E-score,0.431 E-score,0.378 E-score,0.314 E-score,0.0692 E-score
CACGTTAC,0.467 E-score,0.241 E-score,0.293 E-score,0.287 E-score,0.476 E-score,0.221 E-score,0.328 E-score,0.432 E-score,0.319 E-score,0.275 E-score,0.0995 E-score

# — article PMC4081100, “A DNA-binding-site landscape and regulatory network analysis for NAC transcription factors in Arabidopsis thaliana”
